According to PubChem BioAssay (NCI):
“And” between values parts separate entries of the source, which are not always exact repeats. Equal entries are not always repeated. The panel holds about 83,000 compounds, 20% with a hit somewhere; the sample as a whole holds those more often.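 Note: values are percent growth. 100 is the growth of untreated cells, values between 100 and 0 indicate rising inhibition; between -100 and 0 indicates cell death.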 The source made the active and inactive calls. Rule for the calls: active = growth percent below 10; inactive = the rest.

How the values were obtained:
Assay in all cases: NCI-60 one-dose screen, 48 h (100 = growth as untreated, 0 = no growth, -100 = all killed)
Settings in all cases: 10 µM unless noted
[1] = system: SK-MEL-2 melanoma
[2] = system: EKVX NSCLC
[3] = system: SN12C renal
[4] = system: UO-31 renal
[5] = system: TK-10 renal
[6] = system: ACHN renal
[7] = system: CAKI-1 renal
[8] = system: A498 renal
[9] = system: CCRF-CEM leukemia
[10] = system: MOLT-4 leukemia
[11] = system: SR leukemia
[12] = system: RPMI-8226 leukemia
[13] = system: OVCAR-8 ovarian
[14] = system: OVCAR-5 ovarian
[15] = system: OVCAR-4 ovarian
[16] = system: SK-OV-3 ovarian
[17] = system: IGROV1 ovarian
[18] = system: OVCAR-3 ovarian
[19] = system: HS 578T breast
[20] = system: NCI/ADR-RES ovarian

| Structure (SMILES) | growth [1] | growth [2] | growth [3] | growth [4] | growth [5] | growth [6] | growth [7] | growth [8] | growth [9] | growth [10] | growth [11] | growth [12] | growth [13] | growth [14] | growth [15] | growth [16] | growth [17] | growth [18] | growth [19] | growth [20] |
| --- | --- | --- | --- | --- | --- | --- | --- | --- | --- | --- | --- | --- | --- | --- | --- | --- | --- | --- | --- | --- |
| O=C1CCc2c(sc3[nH]c(=S)n(Cc4ccc(Cl)cc4)c(=O)c23)C1 | -20.9% (active) | -2.48% (active) | 5.94% (active) | -6.54% (active) | 15.3% (inactive) | 6.08% (active) | 3.79% (active) | -2.71% (active) | -9.46% (active) | 18% (inactive) | 17.9% (inactive) | -25.5% (active) | 7.83% (active) | 11.7% (inactive) | 12.4% (inactive) | -10.1% (active) | 23.3% (inactive) | 6.66% (active) | 5.06% (active) | -0.97% (active) |
| Cc1ccc(-c2nc3nc(-c4ccccc4)nc(N4CCN(S(=O)(=O)c5ccccc5)CC4)c3o2)cc1 | 76.9% (inactive) | 96.1% (inactive) | 94.3% (inactive) | 99.2% (inactive) | 79.1% (inactive) | 72% (inactive) | 84% (inactive) | 99.3% (inactive) | 108% (inactive) | 102% (inactive) | 104% (inactive) | 105% (inactive) | 75.5% (inactive) | 99% (inactive) | 99.6% (inactive) | 77.4% (inactive) | 89.2% (inactive) | 93% (inactive) | 43.1% (inactive) | 85.7% (inactive) |
| COc1cc(-c2nn(-c3cccc(NC(=O)CCN4CCN(C)CC4)c3)cc2-c2ccncc2)ccc1Cl | 2.29% (active) | 47.1% (inactive) | 33.3% (inactive) | 41.5% (inactive) | 39.2% (inactive) | 51.7% (inactive) | 38.7% (inactive) | 14.1% (inactive) | 9.08% (active) | 12.7% (inactive) | -43.5% (active) | 4.86% (active) | 35.1% (inactive) | 67.9% (inactive) | 59.7% (inactive) | 23.1% (inactive) | 49.7% (inactive) | 2.81% (active) | -0.227% (active) | 39.9% (inactive) |
| CONC1=Nc2cc(NC(N)=NCc3ccccc3)c(N(C)C3CCCCC3)cc2OC1 | 91.5% (inactive) | 62% (inactive) | 64.8% (inactive) | 75.5% (inactive) | 82.3% (inactive) | 79.1% (inactive) | 93.7% (inactive) | 82.4% (inactive) | 68.2% (inactive) | 54.2% (inactive) | -12.1% (active) | 38.5% (inactive) | 83.9% (inactive) | 65.5% (inactive) | 73.8% (inactive) | 83.5% (inactive) | 59.6% (inactive) | 77.4% (inactive) | 71.4% (inactive) | 99.8% (inactive) |
| CCCCCCCCCCCCCCCC(=O)O[C@@H]1[C@@H](O)[C@@H](O)C([C@H](NC(=O)[C@@H]2C[C@@H](CCC)CN2C)[C@H](C)Cl)O[C@@H]1SC (stereo not given in full) | 112% (inactive) | 100% (inactive) | 104% (inactive) | 77.2% (inactive) | 115% (inactive) | 95.4% (inactive) | 96% (inactive) | 101% (inactive) | 101% (inactive) | 103% (inactive) | 98.5% (inactive) | 90.9% (inactive) | 103% (inactive) | 97.1% (inactive) | 105% (inactive) | 98.2% (inactive) | 101% (inactive) | 109% (inactive) | 122% (inactive) | 112% (inactive) |
| COC(=O)c1nc(-c2ccccc2)oc1S(=O)(=O)N(C)CCO | 82.1% (inactive) | 77.5% (inactive) | 87.6% (inactive) | 59.2% (inactive) | 43.9% (inactive) | 49.2% (inactive) | 54.7% (inactive) | 112% (inactive) | 16.2% (inactive) | 45.2% (inactive) | 8.68% (active) | 42.4% (inactive) | 85.6% (inactive) | 82.5% (inactive) | 77.4% (inactive) | 89.8% (inactive) | 69.2% (inactive) | 34.7% (inactive) | 99.5% (inactive) | 97.2% (inactive) |
| O=C1C=CC(=O)N1c1ccc2ccccc2c1 | 98.2% (inactive) and 101% (inactive) | 112% (inactive) and 95% (inactive) | 99.3% (inactive) and 91.1% (inactive) | 68.3% (inactive) and 72.8% (inactive) | 96.2% (inactive) and 36.7% (inactive) | 38% (inactive) and 50.3% (inactive) | 53.7% (inactive) and 83% (inactive) | 101% (inactive) | 41.3% (inactive) and 33.4% (inactive) | 49.7% (inactive) and 37.1% (inactive) | 40.7% (inactive) and 63.4% (inactive) | 105% (inactive) and 81.3% (inactive) | 103% (inactive) and 101% (inactive) | 96.6% (inactive) and 97.9% (inactive) | 93.7% (inactive) | 107% (inactive) and 99.7% (inactive) | 101% (inactive) and 105% (inactive) | 69.7% (inactive) and 93.9% (inactive) | 93.6% (inactive) and 103% (inactive) | 99.7% (inactive) and 104% (inactive) |
| Nc1nc2ccccc2c2c(=O)c3ccc(Cl)cc3sc12 | 106% (inactive) | 89.2% (inactive) | 91.3% (inactive) | 96.1% (inactive) | 130% (inactive) | 83.6% (inactive) | 89% (inactive) | 99.7% (inactive) | 94.5% (inactive) | 93.6% (inactive) | 84.4% (inactive) | 95.7% (inactive) | 103% (inactive) | 101% (inactive) | 92.1% (inactive) | 98.4% (inactive) | 102% (inactive) | 104% (inactive) | 89.3% (inactive) | 110% (inactive) |
| CC1=C2[C@@H](CC1)[C@]1(C)O[C@@](C3CC3)(C[C@H]1OC(=O)CO)[C@H]2OC(=O)/C=C/c1ccccc1 | 97.2% (inactive) | 87.7% (inactive) | 42.4% (inactive) | -26% (active) | 106% (inactive) | 9.75% (active) | 71.4% (inactive) | -39.1% (active) | 90.3% (inactive) | 77.6% (inactive) | 80.4% (inactive) | 84.3% (inactive) | 8.13% (active) | 96% (inactive) | 110% (inactive) | 99.3% (inactive) | 100% (inactive) | 95.2% (inactive) | -14.6% (active) | 2.55% (active) |
| Cc1c(C(=O)OCCCCOC(=O)c2c(C)n(C)c3scc[n+]23)[n+]2ccsc2n1C | 106% (inactive) | 95.6% (inactive) | 90.8% (inactive) | 78.9% (inactive) | 114% (inactive) | 97.2% (inactive) | 101% (inactive) | 156% (inactive) | 96.4% (inactive) | 94.9% (inactive) | 117% (inactive) | 96.1% (inactive) | 96.2% (inactive) | 83.5% (inactive) | 103% (inactive) | 103% (inactive) | 110% (inactive) | 95.3% (inactive) | 179% (inactive) | 110% (inactive) |
| C#CCOc1cccc(Nc2ncc3ncn(C4CCN(C(=O)CCl)C4)c3n2)c1 (stereo not given) | 61.9% [6.25 µM] (inactive) | 91.3% [6.25 µM] (inactive) | 13.2% [6.25 µM] (inactive) | 29.9% [6.25 µM] (inactive) | -34.9% [6.25 µM] (active) | -31.2% [6.25 µM] (active) | 49.3% [6.25 µM] (inactive) | 89.2% [6.25 µM] (inactive) | -16.6% [6.25 µM] (active) | 5.59% [6.25 µM] (active) | -1.16% [6.25 µM] (active) | 44.1% [6.25 µM] (inactive) | 51.7% [6.25 µM] (inactive) | 53.3% [6.25 µM] (inactive) | 36.3% [6.25 µM] (inactive) | 73.4% [6.25 µM] (inactive) | 1% [6.25 µM] (active) | -6.2% [6.25 µM] (active) | 82.2% [6.25 µM] (inactive) | 78% [6.25 µM] (inactive) |
| CN(C)CCN1C(=O)c2c(c3c4ccccc4n4c3c3c2c2ccccc2n3C2CC(O)C(O)C4(C)O2)C1=O (stereo not given) | 32.6% (inactive) | 46.8% (inactive) | 22.1% (inactive) | 24.1% (inactive) | 24.6% (inactive) | -12.6% (active) | 19.6% (inactive) | 32% (inactive) | 31.1% (inactive) | 0.948% (active) | 5.57% (active) | 18.5% (inactive) | 25.3% (inactive) | 55.6% (inactive) | 29.3% (inactive) | 25.3% (inactive) | 16.5% (inactive) | 41.4% (inactive) | 41.7% (inactive) | 54.5% (inactive) |
| NS(=O)(=O)OCC1OC(n2cnc3cncnc32)C(O)C1O (stereo not given) | 30.5% [0.1 µM] (inactive) and 21.3% [0.1 µM] (inactive) | 69.5% [0.1 µM] (inactive) | -10.2% [0.1 µM] (active) and -29.3% [0.1 µM] (active) | -2.13% [0.1 µM] (active) and 19.4% [0.1 µM] (inactive) | 18.5% [0.1 µM] (inactive) and 13% [0.1 µM] (inactive) | 13.3% [0.1 µM] (inactive) and 14.6% [0.1 µM] (inactive) | -34.9% [0.1 µM] (active) and 8.16% [0.1 µM] (active) | -5.51% [0.1 µM] (active) and -5.14% [0.1 µM] (active) | 11.4% [0.1 µM] (inactive) and -1.11% [0.1 µM] (active) | 0.572% [0.1 µM] (active) and -5.43% [0.1 µM] (active) | 2.84% [0.1 µM] (active) and 3.32% [0.1 µM] (active) | 25.1% [0.1 µM] (inactive) | 1.63% [0.1 µM] (active) and 1.09% [0.1 µM] (active) | 24.4% [0.1 µM] (inactive) and 6.91% [0.1 µM] (active) | 14.6% [0.1 µM] (inactive) and 11.4% [0.1 µM] (inactive) | 18.5% [0.1 µM] (inactive) and 21.6% [0.1 µM] (inactive) | 18% [0.1 µM] (inactive) and 48.5% [0.1 µM] (inactive) | 38.6% [0.1 µM] (inactive) and 28.1% [0.1 µM] (inactive) | 55.8% [0.1 µM] (inactive) | -5.79% [0.1 µM] (active) and 4.02% [0.1 µM] (active) |
| CCN1CCN(C(=O)[C@]23CC[C@@H](C)[C@H](C)[C@@H]2C2=CC[C@@H]4[C@@]5(C)CCC(=O)C(C)(C)[C@@H]5CC[C@@]4(C)[C@]2(C)CC3)CC1 | 12.3% (inactive) | 28.4% (inactive) | 7.97% (active) | -9.67% (active) | 18.7% (inactive) | 9.64% (active) | 23.8% (inactive) | -17.8% (active) | -8.01% (active) | -15.9% (active) | -13.4% (active) | -34.4% (active) | 16.5% (inactive) | -3.73% (active) | 18% (inactive) | 16.2% (inactive) | 14.7% (inactive) | 16.6% (inactive) | -1.77% (active) | 9.16% (active) |
